# Experimental data taken from the supplement of paper PMC4709259.
# Where a name gives a salt, the structure may show the parent alone. ± gives the standard deviation.
# Key:
# Jurkat [1] = experiment: mean cell size (FSC-A) relative to DMSO control (fraction of control); higher = larger cells; settings: 48 h
# Outline: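 Jurkat cells at 600 cells/µl were incubated for 1 h and then treated for 48h with the Enzo Screen-Well FDA Approved Drug Library v2.0 at 25µM, with DMSO at 0.9% (v/v) final. Compounds that reduced counts below 20% of controls were retested in 10-fold dilutions down to 25nM. Cell count and mean cell size, taken as forward scatter area, were measured by flow cytometry relative to solvent-only controls. Each plate carried 6-12 controls, and values are means of 3 biological replicates.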
# Jurkat [2] = experiment: cell count relative to DMSO control (fraction of control); higher = more cells (less growth inhibition); settings: 48 h
smiles,measurement,setting,value
NC(=O)N1c2ccccc2CC(=O)c2ccccc21 [Oxcarbazepine] (concentration: 25 µM),mean cell size,Jurkat [1],0.952 ± 0.015
same,cell count,Jurkat [2],0.772 ± 0.15
COc1ccnc(C[S+]([O-])c2nc3cc(OC(F)F)ccc3[nH]2)c1OC (stereo unspecified) [Pantoprazole] (concentration: 25 µM),mean cell size,Jurkat [1],0.9065 ± 0.0044
same,cell count,Jurkat [2],0.85 ± 0.034
OC(CCN1CCCCC1)(c1ccccc1)C1CCCCC1 (stereo unspecified) [Trihexyphenidyl·HCl] (concentration: 25 µM),mean cell size,Jurkat [1],1.04 ± 0.031
same,cell count,Jurkat [2],1.05 ± 0.066
Cc1nc(-c2ccc(OCC(C)C)c(C#N)c2)sc1C(=O)O [Febuxostat] (concentration: 25 µM),mean cell size,Jurkat [1],1 ± 0.024
same,cell count,Jurkat [2],0.592 ± 0.028
O=C(O[C@@H]1C[C@@H]2C[C@H]3C[C@H](C1)N2CC3=O)c1c[nH]c2ccccc12 [Dolasetron] (concentration: 25 µM),mean cell size,Jurkat [1],0.921 ± 0.029
same,cell count,Jurkat [2],0.29 ± 0.053
O=P(O)(O)C(O)(Cc1cccnc1)P(=O)(O)O [Risredonic Acid] (concentration: 25 µM),mean cell size,Jurkat [1],0.964 ± 0.048
same,cell count,Jurkat [2],0.428 ± 0.091
CC(CN1c2ccccc2Sc2ccccc21)N(C)C (stereo unspecified) [Promethazine·HCl] (concentration: 25 µM),mean cell size,Jurkat [1],0.994 ± 0.023
same,cell count,Jurkat [2],0.717 ± 0.16
CC(C)c1c(C(=O)Nc2ccccc2)c(-c2ccccc2)c(-c2ccc(F)cc2)n1CC[C@@H](O)C[C@@H](O)CC(=O)O [Atorvastatin Calcium] (concentration: 25 µM),mean cell size,Jurkat [1],1.05 ± 0.028
same,cell count,Jurkat [2],0.552 ± 0.07
CCCCCCCCCCCCCCCC(=O)O[C@@H]1[C@@H](O)[C@@H](O)[C@@H]([C@H](NC(=O)[C@@H]2C[C@@H](CCC)CN2C)[C@H](C)Cl)O[C@@H]1SC [Clindamycin Palmitate·HCl] (concentration: 25 µM),mean cell size,Jurkat [1],1 ± 0.044
same,cell count,Jurkat [2],0.725 ± 0.025
Nc1ccn(C[C@@H](CO)OCP(=O)(O)O)c(=O)n1 [Cidofovir] (concentration: 25 µM),mean cell size,Jurkat [1],1.13 ± 0.057
same,cell count,Jurkat [2],0.593 ± 0.094
Cc1cccc(C)c1OCC(C)N (stereo unspecified) [Mexiletine·HCl] (concentration: 25 µM),mean cell size,Jurkat [1],0.983 ± 0.012
same,cell count,Jurkat [2],0.719 ± 0.014
N=C(N)N [Guanidine·HCl] (concentration: 25 µM),mean cell size,Jurkat [1],0.94 ± 0.018
same,cell count,Jurkat [2],1.02 ± 0.096
C#C[C@]1(O)CC[C@H]2[C@@H]3CCC4=CCCC[C@@H]4[C@H]3C(=C)C[C@@]21CC [Desogestrel] (concentration: 25 µM),mean cell size,Jurkat [1],0.943 ± 0.018
same,cell count,Jurkat [2],1.03 ± 0.027
CCCCCCCN(CC)CCCC(O)c1ccc(NS(C)(=O)=O)cc1 (stereo unspecified) [Ibutilide Fumarate] (concentration: 25 µM),mean cell size,Jurkat [1],0.936 ± 0.027
same,cell count,Jurkat [2],0.903 ± 0.047
OC(c1cc(C(F)(F)F)nc2c(C(F)(F)F)cccc12)C1CCCCN1 (stereo unspecified) [Mefloquine·HCl] (concentration: 2.5 µM),mean cell size,Jurkat [1],0.9935 ± 0.0057
same,cell count,Jurkat [2],0.813 ± 0.087
N=C(NCCCCCCNC(=N)NC(=N)Nc1ccc(Cl)cc1)NC(=N)Nc1ccc(Cl)cc1 [Chlorhexidine Dihydrochloride] (concentration: 2.5 µM),mean cell size,Jurkat [1],0.986 ± 0.017
same,cell count,Jurkat [2],0.763 ± 0.045
CC(C)(C)NCC(O)c1cc(O)cc(O)c1 (stereo unspecified) [Terbutaline Hemisulfate] (concentration: 25 µM),mean cell size,Jurkat [1],0.92 ± 0.066
same,cell count,Jurkat [2],0.503 ± 0.057
CCOC(=O)[C@H](CCc1ccccc1)N[C@@H](C)C(=O)N1[C@H](C(=O)O)C[C@@H]2CCC[C@@H]21 [Ramipril] (concentration: 25 µM),mean cell size,Jurkat [1],1.01 ± 0.029
same,cell count,Jurkat [2],0.965 ± 0.031
CC/C(=C(\c1ccccc1)c1ccc(OCCN(C)C)cc1)c1ccccc1 [Tamoxifen Citrate] (concentration: 25 µM),mean cell size,Jurkat [1],0.908 ± 0.015
same,cell count,Jurkat [2],0.314 ± 0.11
"Nc1ccn([C@H]2CC[C@@H](CO)O2)c(=O)n1 [Zalcitabine (2',3'-Dideoxycytidine)] (concentration: 25 µM)",mean cell size,Jurkat [1],1.31 ± 0.061
same,cell count,Jurkat [2],0.336 ± 0.073
Nc1nc(/C(=C/CC(=O)O)C(=O)N[C@@H]2C(=O)N3C(C(=O)O)=CCS[C@H]23)cs1 [Ceftibuten] (concentration: 25 µM),mean cell size,Jurkat [1],0.925 ± 0.016
same,cell count,Jurkat [2],1.11 ± 0.031
NC(=O)C(c1ccccc1)(c1ccccc1)[C@@H]1CCN(CCc2ccc3c(c2)CCO3)C1 [Darifenacin·HBr] (concentration: 25 µM),mean cell size,Jurkat [1],1.02 ± 0.015
same,cell count,Jurkat [2],0.723 ± 0.087
CN/C(=N\CCSCc1nc[nH]c1C)NC#N [Cimetidine] (concentration: 25 µM),mean cell size,Jurkat [1],1.02 ± 0.072
same,cell count,Jurkat [2],0.733 ± 0.17
NC[C@H]1CC[C@H](C(=O)O)CC1 [Tranexamic Acid] (concentration: 25 µM),mean cell size,Jurkat [1],0.961 ± 0.051
same,cell count,Jurkat [2],0.542 ± 0.14
CO/N=C(\C(=O)N[C@@H]1C(=O)N2C(C(=O)OCOC(=O)C(C)(C)C)=C(/C=C\c3scnc3C)CS[C@H]12)c1csc(N)n1 [Cefditoren Pivoxil] (concentration: 25 µM),mean cell size,Jurkat [1],0.9999 ± 0.0094
same,cell count,Jurkat [2],0.77 ± 0.14
CCCCC(C)(O)C/C=C/[C@H]1[C@H](O)CC(=O)[C@@H]1CCCCCCC(=O)OC (mixture of isomers) [Misoprostol] (concentration: 25 µM),mean cell size,Jurkat [1],0.939 ± 0.037
same,cell count,Jurkat [2],0.702 ± 0.08
CC(C)OC(=O)CCC/C=C\C[C@@H]1[C@@H](CC[C@@H](O)CCc2ccccc2)[C@H](O)C[C@@H]1O [Latanoprost] (concentration: 25 µM),mean cell size,Jurkat [1],0.981 ± 0.046
same,cell count,Jurkat [2],0.534 ± 0.18
COc1c(C)c2c(c(O)c1C/C=C(\C)CCC(=O)OCCN1CCOCC1)C(=O)OC2 [Mycophenolate Mofetil] (concentration: 25 µM),mean cell size,Jurkat [1],0.892 ± 0.0081
same,cell count,Jurkat [2],0.203 ± 0.039
Cc1nc2n(c(=O)c1CCN1CCC(c3noc4cc(F)ccc34)CC1)CCCC2 [Risperidone] (concentration: 25 µM),mean cell size,Jurkat [1],0.95 ± 0.051
same,cell count,Jurkat [2],0.809 ± 0.13
NS(=O)(=O)c1cc2c(cc1C(F)(F)F)NCNS2(=O)=O [Hydroflumethiazide] (concentration: 25 µM),mean cell size,Jurkat [1],0.944 ± 0.048
same,cell count,Jurkat [2],0.681 ± 0.17
CCCCC[C@H](O)/C=C/[C@H]1[C@H](O)CC(=O)[C@@H]1CCCCCCC(=O)O [Alprostadil] (concentration: 25 µM),mean cell size,Jurkat [1],0.872 ± 0.0094
same,cell count,Jurkat [2],0.73 ± 0.12
C[C@@H]1C[C@H]2[C@@H]3CCC4=CC(=O)C=C[C@]4(C)[C@@]3(Cl)[C@@H](O)C[C@]2(C)[C@@]1(OC(=O)c1ccco1)C(=O)CCl [Mometasone Furoate] (concentration: 25 µM),mean cell size,Jurkat [1],0.915 ± 0.037
same,cell count,Jurkat [2],0.47 ± 0.17
Cc1cn(-c2cc(NC(=O)c3ccc(C)c(Nc4nccc(-c5cccnc5)n4)c3)cc(C(F)(F)F)c2)cn1 [Nilotinib] (concentration: 25 µM),mean cell size,Jurkat [1],0.979 ± 0.037
same,cell count,Jurkat [2],0.762 ± 0.086
CCN[C@H]1C[C@H](C)S(=O)(=O)c2sc(S(N)(=O)=O)cc21 [Dorzolamide·HCl] (concentration: 25 µM),mean cell size,Jurkat [1],0.965 ± 0.04
same,cell count,Jurkat [2],0.675 ± 0.14
CN(C)CCC[C@@]1(c2ccc(F)cc2)OCc2cc(C#N)ccc21 [Escitalopram] (concentration: 25 µM),mean cell size,Jurkat [1],1.06 ± 0.039
same,cell count,Jurkat [2],0.382 ± 0.085
O=C(O)c1cc(N=Nc2ccc(O)c(C(=O)O)c2)ccc1O [Olsalazine·Na] (concentration: 25 µM),mean cell size,Jurkat [1],0.955 ± 0.036
same,cell count,Jurkat [2],0.611 ± 0.042
CN(C)C(=N)NC(=N)N [Metformin·HCl] (concentration: 25 µM),mean cell size,Jurkat [1],0.954 ± 0.067
same,cell count,Jurkat [2],0.66 ± 0.18
CCN(CC)CCOc1ccc(C(=C(Cl)c2ccccc2)c2ccccc2)cc1 [Clomiphene Citrate] (concentration: 25 µM),mean cell size,Jurkat [1],0.897 ± 0.013
same,cell count,Jurkat [2],0.793 ± 0.056
CCC[C@@H]1C[C@@H](C(=O)N[C@@H]([C@H]2O[C@H](SC)[C@H](O)[C@@H](O)[C@H]2O)[C@@H](C)O)N(C)C1 [Lincomycin·HCl] (concentration: 25 µM),mean cell size,Jurkat [1],1.1 ± 0.045
same,cell count,Jurkat [2],0.754 ± 0.11
CC(COc1ccccc1)N(CCCl)Cc1ccccc1 (stereo unspecified) [Phenoxybenzamine·HCl] (concentration: 25 µM),mean cell size,Jurkat [1],0.965 ± 0.021
same,cell count,Jurkat [2],0.746 ± 0.08
O=NN(CCCl)C(=O)NC1CCCCC1 [Lomustine] (concentration: 25 µM),mean cell size,Jurkat [1],1.19 ± 0.07
same,cell count,Jurkat [2],0.287 ± 0.11
NS(=O)(=O)c1cc2c(cc1Cl)N=CNS2(=O)=O [Chlorothiazide] (concentration: 25 µM),mean cell size,Jurkat [1],0.926 ± 0.011
same,cell count,Jurkat [2],1.16 ± 0.082
Nc1nc(=O)n([C@@H]2CS[C@H](CO)O2)cc1F [Emtricitabine] (concentration: 25 µM),mean cell size,Jurkat [1],1.03 ± 0.019
same,cell count,Jurkat [2],0.581 ± 0.14
CCCNC(C)C(=O)Nc1ccccc1C (stereo unspecified) [Prilocaine·HCl] (concentration: 25 µM),mean cell size,Jurkat [1],1 ± 0.022
same,cell count,Jurkat [2],0.693 ± 0.13
COC(=O)C1=C(C)NC(C)=C(C(=O)OC(C)C)C1c1cccc2nonc12 (stereo unspecified) [Isradipine] (concentration: 25 µM),mean cell size,Jurkat [1],0.924 ± 0.03
same,cell count,Jurkat [2],1.13 ± 0.13
Cc1cccc(CN2CCN(C(c3ccccc3)c3ccc(Cl)cc3)CC2)c1 (stereo unspecified) [Meclizine Dihydrochloride] (concentration: 25 µM),mean cell size,Jurkat [1],0.965 ± 0.024
same,cell count,Jurkat [2],0.703 ± 0.088
O=C(c1ccc(OCCN2CCCCC2)cc1)c1c(-c2ccc(O)cc2)sc2cc(O)ccc12 [Raloxifene·HCl] (concentration: 25 µM),mean cell size,Jurkat [1],0.891 ± 0.016
same,cell count,Jurkat [2],0.675 ± 0.044
N[C@@H](Cc1cc(I)c(Oc2ccc(O)c(I)c2)c(I)c1)C(=O)O [Liothyronine·Na] (concentration: 25 µM),mean cell size,Jurkat [1],0.966 ± 0.02
same,cell count,Jurkat [2],0.648 ± 0.15
Nc1ccn([C@@H]2CS[C@H](CO)O2)c(=O)n1 [Lamivudine] (concentration: 25 µM),mean cell size,Jurkat [1],0.995 ± 0.046
same,cell count,Jurkat [2],0.624 ± 0.13
Clc1ccc2c(c1)C(N1CCNCC1)=Nc1ccccc1O2 [Amoxapine] (concentration: 25 µM),mean cell size,Jurkat [1],1.03 ± 0.013
same,cell count,Jurkat [2],0.538 ± 0.073
NCCCC(O)(P(=O)(O)O)P(=O)(O)O [Alendronate·Na Trihydrate] (concentration: 25 µM),mean cell size,Jurkat [1],0.927 ± 0.043
same,cell count,Jurkat [2],0.282 ± 0.11
O=C(O)Cc1ccccc1Nc1c(Cl)cccc1Cl [Diclofenac·Na Salt] (concentration: 25 µM),mean cell size,Jurkat [1],0.978 ± 0.039
same,cell count,Jurkat [2],0.725 ± 0.073
CC(C)NCC(O)c1cc(O)cc(O)c1 (stereo unspecified) [Metaproterenol Hemisulfate (Orciprenaline)] (concentration: 25 µM),mean cell size,Jurkat [1],1.1 ± 0.033
same,cell count,Jurkat [2],0.895 ± 0.04
